Compounds with a hit are over-represented: about 13% of the library has one in this group of screens.
USP10 block: human USP10 deubiquitinase inhibition | Q14694 | purified USP10, Ub-rhodamine fluorescence, 60 min | inhibition, % at 20 µM | hit rate 1.1% among 47,000 | AID 1645856
USP17 block: human USP17-like deubiquitinase inhibition. inhibition, % at 50 µM. hit rate 6.5% among 47,000. purified USP17, Ub-rhodamine cleavage fluorescence, 3 h. AID 1645855
USP8 block: blocks human USP8 ubiquitin-rhodamine cleavage | P40818 | purified USP8, Ub-rhodamine cleavage fluorescence, 30 min | inhibition, % at 20 µM | hit rate 4.2% among 47,000
Target sequence (P40818 whole entry, looked up): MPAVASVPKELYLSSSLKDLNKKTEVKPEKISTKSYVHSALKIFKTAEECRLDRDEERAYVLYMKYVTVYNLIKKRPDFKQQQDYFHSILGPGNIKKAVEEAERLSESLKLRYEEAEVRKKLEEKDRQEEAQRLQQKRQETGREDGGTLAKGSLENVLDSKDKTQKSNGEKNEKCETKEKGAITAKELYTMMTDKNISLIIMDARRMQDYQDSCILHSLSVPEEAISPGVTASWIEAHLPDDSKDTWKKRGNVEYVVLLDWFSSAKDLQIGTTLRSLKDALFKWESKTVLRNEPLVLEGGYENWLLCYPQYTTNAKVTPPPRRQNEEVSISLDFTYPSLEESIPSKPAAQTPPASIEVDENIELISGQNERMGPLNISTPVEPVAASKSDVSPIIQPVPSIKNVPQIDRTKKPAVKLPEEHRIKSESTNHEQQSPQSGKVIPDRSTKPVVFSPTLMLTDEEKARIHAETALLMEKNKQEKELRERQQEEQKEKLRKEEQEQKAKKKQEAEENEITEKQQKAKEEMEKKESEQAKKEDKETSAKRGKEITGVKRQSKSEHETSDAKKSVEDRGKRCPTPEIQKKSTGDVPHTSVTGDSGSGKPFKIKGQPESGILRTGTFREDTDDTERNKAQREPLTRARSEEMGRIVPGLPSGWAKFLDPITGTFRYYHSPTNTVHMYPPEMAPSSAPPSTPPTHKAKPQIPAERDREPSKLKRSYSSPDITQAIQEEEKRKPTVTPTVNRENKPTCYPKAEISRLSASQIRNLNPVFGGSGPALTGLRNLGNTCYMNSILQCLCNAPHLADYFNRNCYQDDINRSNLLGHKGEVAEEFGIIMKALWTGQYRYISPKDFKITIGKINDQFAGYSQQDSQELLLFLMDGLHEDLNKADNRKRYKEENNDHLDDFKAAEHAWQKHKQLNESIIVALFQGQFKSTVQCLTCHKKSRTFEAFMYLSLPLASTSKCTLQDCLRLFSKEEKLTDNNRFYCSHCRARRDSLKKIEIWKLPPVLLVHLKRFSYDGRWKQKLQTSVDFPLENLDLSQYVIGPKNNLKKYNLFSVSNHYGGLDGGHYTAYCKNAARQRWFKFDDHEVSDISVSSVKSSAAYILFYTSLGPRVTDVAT
USP30 inh: blocks human USP30 ubiquitin-rhodamine cleavage; purified USP30, Ub-rhodamine cleavage fluorescence; hit rate 5.3% among 47,000; inhibition, % at 25 µM; AID 1645860
USP28 block: blocks human USP28 ubiquitin-rhodamine cleavage. Q96RU2. purified USP28, Ub-rhodamine cleavage fluorescence, 30 min. inhibition, % at 25 µM. hit rate 3% among 47,000
Numbers stand for hits; . = inactive; / = no result shown. No stated cut-off is given here; in the data, active means inhibition above about 30%; inactive means the rest.

SMILES	USP10 block	USP17 block	USP8 block	USP30 inh	USP28 block
COc1ccc(Cc2nc(-c3ccc(=O)[nH]c3)no2)cc1OC	.	.	.	.	33
COc1ccc(-n2c(C)cc(C(=O)CSc3nncn3-c3ccccc3OC)c2C)cc1	.	33.6	.	.	30.5
O=C(Cn1ccc2ccn(Cc3ccccc3)c2c1=O)Nc1ccccc1Cl	.	33	77	.	.
CC(=O)c1ccc(NC(=O)Cc2sc(C)nc2-c2ccc(C)cc2)cc1	.	.	.	.	39
CCOC(=O)c1noc2ncn(Cc3nc(-c4ccc(C)cc4)oc3C)c(=O)c12	.	31	.	35	.
Cn1c(=O)c2c(ncn2CCOc2ccc(F)cc2)n(C)c1=O	.	.	.	.	33
COCCn1ccc2ccn(Cc3nc(-c4ccncc4)no3)c(=O)c21	.	.	.	.	.
O=C(Nc1nc2c(s1)CCC2)c1cccc(N2CCNC2=O)c1	.	42	.	.	31
COc1cccc(-c2c(NC(=O)c3ccco3)n(C)c3ccccc3c2=O)c1	.	.	.	.	.
Cc1ccc(Cn2cc(-c3noc(C(=O)Nc4cc(F)ccc4F)n3)nn2)cc1	51	.	90	.	.
Cc1ccc(-c2[nH]c3ccccc3c2C2c3ccccc3C(=O)N2CC(=O)O)cc1 (stereo not drawn)	.	.	61	.	.
Cc1ccc(CNC(=O)CN2C(=O)C3CCCN3C(=O)c3cccc(C)c32)cc1 (stereo not drawn)	.	.	.	.	.
CC(C)(C)OC(=O)NCC(=O)N1CCC(C(=O)N[C@@H](Cc2c[nH]c3ccccc23)C(=O)NC2CCCCC2)CC1	.	.	.	.	.
COc1ccccc1CN(CCCn1ccnc1)CC1CCOC1 (stereo not drawn)	.	.	36	.	.
COc1ccccc1N1CCN(C(=O)c2nnn(-c3ccc(C)cc3)n2)CC1	.	.	.	.	.
O=C(NCc1ccccc1)N1CCCn2c(CN3CCCCC3)nnc2C1	.	.	.	.	.
CCc1nc(-c2ccc(C(=O)Nc3cccnc3)cc2)no1	.	.	.	.	49
Cc1ccc(NC(=O)c2cc(C3CC3)on2)cc1	.	.	.	/	/
COc1cccc(-n2ccc(=O)c(-c3nc(-c4ccccc4Cl)no3)n2)c1	.	/	68	66	41
O=C1c2cccnc2C(Nc2ccccc2F)N1Cc1ccco1 (stereo not drawn)	.	.	.	.	.
O=C(NC1CCc2ncc(C(F)(F)F)n2C1)C1CCCCC1 (stereo not drawn)	.	.	.	.	.
O=C(c1cc(F)ccc1Br)N1CCN(Cc2cc(=O)n3ccccc3n2)CC1	.	/	.	.	.
O=C(Nc1nc2c(s1)CCCC2)c1cccc(Cl)c1Cl	.	.	.	.	38
CCOc1ccc(Nc2nc3ccccc3nc2Nc2cc(C)nn2-c2ccc([N+](=O)[O-])cc2)cc1	.	42	.	.	.
COc1ccc(-c2nc(-c3cn(-c4cccc(Cl)c4)nn3)no2)c(OC)c1	34	65	.	/	/
SMILES	USP10 block	USP17 block	USP8 block	USP30 inh	USP28 block
FC(F)(F)c1cc(C(F)(F)F)c2sc(Nc3ccccc3)nc2n1	.	.	92	.	.
COc1ccc(C(=O)Nc2ccc(C(=O)OCc3cc(=O)n4ccsc4n3)cc2)cc1	.	38	.	/	/
COc1ccc(S(=O)(=O)Nc2ccc3c(c2)CCC3)cc1[N+](=O)[O-]	.	.	.	.	.
O=C(NCc1ccncc1)c1ccc(-n2cccn2)c(C#Cc2cccnc2)c1	.	43	.	.	.
Cc1cccc(CS(=O)(=O)N2CCC(C(=O)N3CCC(C)CC3)CC2)c1	.	.	.	.	.
COc1ccc(/C=C/C(=O)Nc2c3c(nc4c2CCC4)CCCC3)cc1	.	38	.	61	.
O=C(Cn1ccc2ccn(Cc3ccccc3)c2c1=O)NC1CCCC1	.	39	.	.	.
Cc1cc2cc(CCNC(=O)c3ccc(F)cc3)c(=O)[nH]c2cc1C	.	.	.	.	.
O=C(COc1ccccc1-c1nnc(-c2ccccc2)o1)NCCCc1ccccc1	.	.	.	35	.
CCOC(=O)C1CCN(C(=O)c2ccc(CNS(=O)(=O)c3ccc(Cl)cc3)cc2)CC1	.	.	.	32	.
CS(=O)(=O)N(Cc1ccccc1)c1ccccc1C(=O)Nc1cc(C(F)(F)F)ccc1Cl	.	.	.	.	.
O=C1c2ncccc2N(S(=O)(=O)c2cccc(F)c2)C[C@@H]2C[C@]12c1ccccc1	.	.	.	.	.
Cc1cc(Nc2ncccc2C)nc(C2CCCN(C(=O)c3cccnc3)C2)n1 (stereo not drawn)	.	.	.	.	.
COc1ccc2c(C)c(CCC(=O)N3CCN(c4ccccc4)CC3)c(=O)oc2c1	.	.	.	.	.
Cc1sc(NC(=O)CN2CCOCC2)nc1-c1ccc2c(c1)CCN2C(=O)C(C)C	.	.	.	.	.
COc1cccc(CC(=O)N[C@@H](C)c2nc3cc(-c4ccccc4F)ncn3n2)c1	.	.	.	.	.
O=C(Nc1nc2ccc(F)cc2s1)c1cccc2c(Br)cccc12	.	33	.	.	.
O=C(CCn1c(=O)[nH]c2ccccc2c1=O)N1CCN(c2ccc(F)cc2)CC1	.	.	.	.	.
CCOc1nc2cccnc2n(Cc2cccc(Cl)c2)c1=O	.	.	.	.	.
CCC(C)NC(=O)Cn1c(=O)[nH]c2c(-c3ccccc3)c[nH]c2c1=O (stereo not drawn)	.	38	.	/	/
Cc1nn(-c2cc(N3CCOCC3)ncn2)c(C)c1CCC(=O)Nc1ccc(Cl)cc1	.	.	.	.	.
CC(C)c1ccc(S(=O)(=O)N2CCCC(c3nc(-c4cccnc4)no3)C2)cc1 (stereo not drawn)	.	52	.	82	.
CCc1ccc(-n2c(=O)c3ccccc3n(CC(=O)NC3CCCC3)c2=O)cc1	.	62	.	52	31
CCCCCCCCC/C=C/C(=O)CCc1c(O)c(C=O)c2c(c1O)C(=O)OC2O (stereo not drawn)	45	75	31	.	71
CC(C)NC(=O)C1(Cc2ccc(-c3cccnc3)cc2)CCOCC1	.	.	.	.	.
SMILES	USP10 block	USP17 block	USP8 block	USP30 inh	USP28 block
Cc1cc2c3c([nH]c2cc1S(=O)(=O)N(C)C1CCCCC1)CCCC3=O	.	49	.	.	.
O=C(NCCCN1CCOCC1)c1cc2ccccn2n1	.	.	.	.	.
CN1CCc2nc(NC(=O)COc3ccc(C#N)cc3)sc2C1	.	83	.	59	33
CS(=O)(=O)N1CCCC(c2cncc(-c3ccn[nH]3)n2)C1 (stereo not drawn)	.	.	.	.	.
O=C(CCCn1c(=O)c2cccn2c2cccnc21)NCc1ccc(Cl)cc1	.	.	.	.	.
COc1ccc(CCNC(=O)CCC(=O)Nc2cccc(C(F)(F)F)c2)cc1OC	.	.	.	.	.
Cc1cccc(-n2nnc3c(=O)n(CC(=O)Nc4ccc5c(c4)OCO5)cnc32)c1	.	.	31	.	.
NC(=O)c1nc(Nc2ccccc2)sc1N	.	.	.	.	.

Screening results from PubChem BioAssay.
